This is an account of results in the supplement of paper PMC12645437, “Orthogonal IMiD-Degron Pairs Induce Selective Protein Degradation in Cells” (ACS Chemical Biology, 2025).

The target in the assay is T1, CRBN, Q96SW2.
T1 chain: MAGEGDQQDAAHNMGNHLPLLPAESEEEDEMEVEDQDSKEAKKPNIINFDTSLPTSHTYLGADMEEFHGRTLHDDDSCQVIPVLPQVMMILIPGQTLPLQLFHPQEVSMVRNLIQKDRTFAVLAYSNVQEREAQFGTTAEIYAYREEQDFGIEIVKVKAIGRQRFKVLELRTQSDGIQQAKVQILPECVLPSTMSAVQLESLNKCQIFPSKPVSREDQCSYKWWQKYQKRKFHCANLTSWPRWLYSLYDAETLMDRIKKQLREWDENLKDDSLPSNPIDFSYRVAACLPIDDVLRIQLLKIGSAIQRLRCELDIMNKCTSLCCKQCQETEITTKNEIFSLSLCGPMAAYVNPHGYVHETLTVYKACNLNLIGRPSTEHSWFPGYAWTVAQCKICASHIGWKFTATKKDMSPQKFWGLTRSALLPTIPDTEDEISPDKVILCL
As to the kind of experiment: log2 fold change of degron read counts, EGFP-low vs EGFP+ sorted cells (limma voom), compound-induced degradation; higher = more compound-induced degradation of the degron-EGFP fusion; degrons are variants of IKZF1/3 zinc finger 2; compound dose not given here. Particulars: Jurkat, 18 h. The procedure:
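Pooled library of 8380 IKZF3 ZF2 degron mutants (positions 146-167 varied within the IKZF3 130-189 degron; only the varied core is printed, flanks not printed) fused to EGFP with IRES-mCherry, lentivirally expressed in Jurkat cells. mCherry+ cells were treated with one IMiD compound for 18 h (dose not stated) and FACS-sorted into EGFP-low and EGFP+ populations. Degron sequences were counted by NGS, and log2FC (EGFP-low vs EGFP+) was estimated by limma voom over 3 biological replicates.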

Where [1] appears, read: compound: compound 19 (5-tert-butyl-thalidomide).
Setting [2] is: compound: compound 22 (5-morpholino-thalidomide).
The mark [3] stands for this setting: compound: compound 33 (diphenyl IMiD analogue).

Whole data set: some 8,300 sequences, median “log2 fold change of degron read counts, EGFP-low vs EGFP+ sorted cells (limma voom), compound-induced degradation” near -1.1, cut for the highest 2% near 3.2. Only a selection was taken, and the highest values are over-represented in it overall.
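Further: pooled lentiviral library of zinc finger degron-EGFP fusions in mCherry-positive Jurkat cells, FACS-sorted after compound exposure, with degron abundance counted by next-generation sequencing.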

FICNVCGAQFTQKGNLLRHIKL [46F_47I_49N_50V_52G_53A_54Q_55F_67L_, Q9UKT9]: the “log2 fold change of degron read counts” value under setting [1] is -1.95, the “log2 fold change of degron read counts” value under setting [2] came out at 0.393, the “log2 fold change of degron read counts” value under setting [3] came to 2 and the “log2 fold change of degron read counts” value (compound: thalidomide) turned out to be 0.761.

FWCEQCGAIFTQKGNLLRHIKL [46F_47W_49E_50Q_52G_53A_54I_55F_67L_, Q9UKT9]: the “log2 fold change of degron read counts” value under setting [1] was -0.201, the “log2 fold change of degron read counts” value under setting [2] stood at 0.552, the “log2 fold change of degron read counts” value under setting [3] worked out at 0.154 and the “log2 fold change of degron read counts” value (compound: thalidomide) was -1.07.

Take FQCEVCGAIFTQKGNLLRHIKL [46F_47Q_49E_50V_52G_53A_54I_55F_67L_, Q9UKT9]: the “log2 fold change of degron read counts” value is -1.13 under setting [1], 3.07 under setting [2], 2.65 under setting [3] and 3.7 (compound: thalidomide).

On to FSCEVCGAIFTQKGNLLRHIKL [46F_47S_49E_50V_52G_53A_54I_55F_67L_, Q9UKT9], for which the “log2 fold change of degron read counts” value under setting [1] came out at 1.27, the “log2 fold change of degron read counts” value under setting [2] was found to be 0.887, the “log2 fold change of degron read counts” value under setting [3] came out at 1.42 and the “log2 fold change of degron read counts” value (compound: thalidomide) is 0.379.

For FICEVCGAIFTQKGNLLRHIKL [46F_47I_49E_50V_52G_53A_54I_55F_67L_, Q9UKT9], the “log2 fold change of degron read counts” value runs as follows: under setting [1], -1.14; under setting [2], 0.0357; under setting [3], 2.04; (compound: thalidomide) 1.14.

Turning to FYCEVCGAIFTQKGNLLRHIKL [46F_47Y_49E_50V_52G_53A_54I_55F_67L_, Q9UKT9], the “log2 fold change of degron read counts” value under setting [1] amounted to 2.89, the “log2 fold change of degron read counts” value under setting [2] is 3.45, the “log2 fold change of degron read counts” value under setting [3] worked out at 2.43 and the “log2 fold change of degron read counts” value (compound: thalidomide) came to 0.38.

As to FRCEVCGAIFTQKGNLLRHIKL [46F_47R_49E_50V_52G_53A_54I_55F_67L_, Q9UKT9], the “log2 fold change of degron read counts” value under setting [1] is -1.36, the “log2 fold change of degron read counts” value under setting [2] is -1.29, the “log2 fold change of degron read counts” value under setting [3] is 0.815 and the “log2 fold change of degron read counts” value (compound: thalidomide) is 1.07.

Take FVCEVCGAIFTQKGNLLRHIKL [46F_47V_49E_50V_52G_53A_54I_55F_67L_, Q9UKT9]: the “log2 fold change of degron read counts” value runs as follows: under setting [1], -1.03; under setting [2], -0.779; under setting [3], 1.43; (compound: thalidomide) 1.47.

Take FCCSVCGHLFTQKGNLLRHIKL [46F_47C_49S_50V_52G_53H_54L_55F_67L_, Q9UKT9]: the “log2 fold change of degron read counts” value was -2.25 under setting [1], -2.38 under setting [2], -2.22 under setting [3] and -2.25 (compound: thalidomide).

For FRCEQCGAGFTQKGNLLRHIKL [46F_47R_49E_50Q_52G_53A_54G_55F_67L_, Q9UKT9], the “log2 fold change of degron read counts” value is, setting by setting: under setting [1], -0.467; under setting [2], -1.48; under setting [3], 0.986; (compound: thalidomide) -0.649.

On to FSCNVCGAEFTQKGNLLRHIKL [46F_47S_49N_50V_52G_53A_54E_55F_67L_, Q9UKT9], for which the “log2 fold change of degron read counts” value runs as follows: under setting [1], -1.82; under setting [2], -2; under setting [3], -0.491; (compound: thalidomide) -1.04.

In the case of FLCNQCGHTFTQKGNLLRHIKL [46F_47L_49N_50Q_52G_53H_54T_55F_67L_, Q9UKT9], the “log2 fold change of degron read counts” value was -2.86 under setting [1], -3.5 under setting [2], -3.07 under setting [3] and -2.79 (compound: thalidomide).

For FICSVCGHTFTQKGNLLRHIKL [46F_47I_49S_50V_52G_53H_54T_55F_67L_, Q9UKT9], the “log2 fold change of degron read counts” value reads like this: under setting [1], -2.11; under setting [2], -2.3; under setting [3], -3.14; (compound: thalidomide) -2.67.

As for FFCDICGATFTQKGNLLRHIKL [46F_47F_49D_50I_52G_53A_54T_55F_67L_, Q9UKT9], the “log2 fold change of degron read counts” value was 2.91 under setting [1], 2.77 under setting [2], 0.337 under setting [3] and -0.566 (compound: thalidomide).

For the sequence FQCEVCGADFTQKGNLLRHIKL [46F_47Q_49E_50V_52G_53A_54D_55F_67L_, Q9UKT9], the “log2 fold change of degron read counts” value runs as follows: under setting [1], -0.53; under setting [2], -0.0138; under setting [3], 1.04; (compound: thalidomide) 3.09.

FACEVCGASFTQKGNLLRHIKL [46F_47A_49E_50V_52G_53A_54S_55F_67L_, Q9UKT9]: the “log2 fold change of degron read counts” value is, setting by setting: under setting [1], 3.87; under setting [2], 2.73; under setting [3], 0.799; (compound: thalidomide) 1.03.

As to FICEVCGASFTQKGNLLRHIKL [46F_47I_49E_50V_52G_53A_54S_55F_67L_, Q9UKT9], the “log2 fold change of degron read counts” value runs as follows: under setting [1], 0.0302; under setting [2], 2.88; under setting [3], 2.44; (compound: thalidomide) 2.95.

Consider FRCEVCGASFTQKGNLLRHIKL [46F_47R_49E_50V_52G_53A_54S_55F_67L_, Q9UKT9], for which the “log2 fold change of degron read counts” value is, setting by setting: under setting [1], 2.07; under setting [2], 1.56; under setting [3], 2.15; (compound: thalidomide) 2.07.

FQCEVCGASFTQKGNLLRHIKL [46F_47Q_49E_50V_52G_53A_54S_55F_67L_, Q9UKT9]: the “log2 fold change of degron read counts” value under setting [1] was found to be 2.49, the “log2 fold change of degron read counts” value under setting [2] was found to be 2.89, the “log2 fold change of degron read counts” value under setting [3] stood at 2.13 and the “log2 fold change of degron read counts” value (compound: thalidomide) came to 3.53.

Turning to FVCEVCGASFTQKGNLLRHIKL [46F_47V_49E_50V_52G_53A_54S_55F_67L_, Q9UKT9], the “log2 fold change of degron read counts” value by setting is: under setting [1], 1.21; under setting [2], 2.91; under setting [3], 2.54; (compound: thalidomide) 3.54.

As for FACNVCGASFTQKGNLLRHIKL [46F_47A_49N_50V_52G_53A_54S_55F_67L_, Q9UKT9], the “log2 fold change of degron read counts” value by setting is: under setting [1], 1.32; under setting [2], 0.642; under setting [3], -0.249; (compound: thalidomide) -1.16.

For FCCNVCGASFTQKGNLLRHIKL [46F_47C_49N_50V_52G_53A_54S_55F_67L_, Q9UKT9], the “log2 fold change of degron read counts” value under setting [1] was determined as 0.743, the “log2 fold change of degron read counts” value under setting [2] was determined as 0.454, the “log2 fold change of degron read counts” value under setting [3] is 0.99 and the “log2 fold change of degron read counts” value (compound: thalidomide) is 0.32.

Turning to FYCEVCGASFTQKGNLLRHIKL [46F_47Y_49E_50V_52G_53A_54S_55F_67L_, Q9UKT9], the “log2 fold change of degron read counts” value runs as follows: under setting [1], 3.7; under setting [2], 3.86; under setting [3], 2.94; (compound: thalidomide) 1.59.

As to FHCEVCGASFTQKGNLLRHIKL [46F_47H_49E_50V_52G_53A_54S_55F_67L_, Q9UKT9], the “log2 fold change of degron read counts” value by setting is: under setting [1], 2.93; under setting [2], 2.64; under setting [3], 1.35; (compound: thalidomide) 0.198.

As to FMCEVCGASFTQKGNLLRHIKL [46F_47M_49E_50V_52G_53A_54S_55F_67L_, Q9UKT9], the “log2 fold change of degron read counts” value is, setting by setting: under setting [1], 1.39; under setting [2], 1.79; under setting [3], 2.94; (compound: thalidomide) 2.05.

With FRCEICGRNFTQKGNLLRHIKL [46F_47R_49E_50I_52G_53R_54N_55F_67L_, Q9UKT9], the “log2 fold change of degron read counts” value under setting [1] was -2.69, the “log2 fold change of degron read counts” value under setting [2] was -2.64, the “log2 fold change of degron read counts” value under setting [3] was -1.31 and the “log2 fold change of degron read counts” value (compound: thalidomide) is -0.795.

As for FACNQCGAFFTQKGNLLRHIKL [46F_47A_49N_50Q_52G_53A_54F_55F_67L_, Q9UKT9], the “log2 fold change of degron read counts” value under setting [1] is -1.64, the “log2 fold change of degron read counts” value under setting [2] was -2.14, the “log2 fold change of degron read counts” value under setting [3] was -1.53 and the “log2 fold change of degron read counts” value (compound: thalidomide) is -2.28.

Regarding FRCEICGRGFTQKGNLLRHIKL [46F_47R_49E_50I_52G_53R_54G_55F_67L_, Q9UKT9], the “log2 fold change of degron read counts” value is -2 under setting [1], -1.92 under setting [2], -0.0801 under setting [3] and -0.562 (compound: thalidomide).
